# M1 antag: human CHRM1 antagonism. P11229. CHO-K1 hM1, Fluo-8 calcium fluorescence, ACh EC80 antagonist. inhibition, % at 3 µM. 360,000 compounds, 1.3% hits;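 active means percent inhibition above its own plate's cutoff, namely the mean of that plate's compound wells plus 3 SD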;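 further: peak over basal fluorescence ratio during 140 s after agonist addition; 0% = ACh EC80 plus DMSO and 100% = DMSO alone without agonist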
# Target sequence (P11229 whole entry, looked up): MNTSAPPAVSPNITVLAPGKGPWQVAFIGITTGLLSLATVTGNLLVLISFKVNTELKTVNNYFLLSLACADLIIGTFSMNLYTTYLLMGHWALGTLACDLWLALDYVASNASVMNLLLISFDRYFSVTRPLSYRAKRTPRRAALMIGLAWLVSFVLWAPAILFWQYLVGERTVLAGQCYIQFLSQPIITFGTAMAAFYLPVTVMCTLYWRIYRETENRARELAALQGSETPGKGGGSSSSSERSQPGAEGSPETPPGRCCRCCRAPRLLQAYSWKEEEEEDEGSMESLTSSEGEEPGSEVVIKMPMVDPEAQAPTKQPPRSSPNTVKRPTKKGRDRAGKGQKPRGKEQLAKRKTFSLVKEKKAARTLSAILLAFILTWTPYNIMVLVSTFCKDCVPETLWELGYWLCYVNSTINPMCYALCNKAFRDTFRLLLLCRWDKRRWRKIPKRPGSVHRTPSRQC
# CHRM1 PAM: positive allosteric modulators of human M1 muscarinic receptor; P11229; 360,000 compounds, 0.088% hits; CHO-K1 hM1, Fluo-8 calcium fluorescence, ACh EC20; 0% = ACh EC20, 100% = maximal ACh; activation, % at 3 µM; AID 588819; in the data active means activation above about 19%, passing the limit was not always enough
# CHRM1 agonist: human M1 muscarinic receptor agonism | activation, % at 3 µM | P11229 | 360,000 compounds, 0.33% hits | CHO-K1 hM1, Fluo-8 calcium fluorescence, agonist mode; 0% DMSO, 100% acetylcholine EC100;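 active means activation above the run's mean compound activation plus 3 SD, cut at about 16% in these data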;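 further: peak over basal fluorescence ratio within a 140 s kinetic read after compound addition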
# CHO-K1 Ca antag: M1 antagonist counterscreen hit in parental CHO-K1 cells; ATP-induced calcium, Fluo-8 fluorescence; inhibition, % at 3 µM; 360,000 compounds, 0.6% hits; AID 602250;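 active means inhibition above a per-plate cutoff, the plate's mean sample inhibition plus 3 SD, cut at about 24% in these data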;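 further: 0% = DMSO plus EC80 ATP and 100% = DMSO alone without ATP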
# M1 ag parental: nonselective activator or artifact in parental CHO-K1 cells; 360,000 compounds, 0.48% hits; AID 602248; activation, % at 3 µM; Fluo-8 calcium fluorescence; scaled to maximal ATP response, vehicle zero; in the data active means activation above about 15%;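 further: untransfected CHO-K1 host cells lacking M1 receptor as counterscreen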
# M1 PAM parental: M1 PAM counterscreen hit in parental CHO-K1 cells; activation, % at 3 µM; AID 602247; ATP EC20, Fluo-8 calcium fluorescence; 0% at ATP EC20, 100% at ATP max; 360,000 compounds, 0.02% hits;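 active means activation above the run cutoff, the mean activation of all test compounds plus 3 SD, cut at about 40% in these data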;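 further: peak over basal fluorescence ratio in a 140 s read after ATP addition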
# Numbers without * were called inactive; . = no result shown. Compounds with a hit are over-represented: about 2.4% of the library has one in this group of screens.
SMILES,M1 antag,CHRM1 PAM,CHRM1 agonist,CHO-K1 Ca antag,M1 ag parental,M1 PAM parental
Cn1c(=O)c2c(nc(SCC(=O)N3c4ccccc4CCc4ccccc43)n2C)n(C)c1=O,19,-12,-2,22,-1,-11
Cc1cc(C)c(S(=O)(=O)n2ccc(-c3ccc(OCCN(C)c4ccccn4)cc3)n2)c(C)c1,-10,8,-1,-7,0,12
Cc1ccc(S(=O)(=O)Nc2ccccc2C(=O)Nc2nc(-c3ccc(F)cc3)cs2)cc1,35,-17,-1,26*,16*,5
Nc1[nH]c(C(=O)c2ccccc2)c(-c2ccccc2C(F)(F)F)c1C(=O)NCCc1cccs1,.,.,.,-21,0,12
COc1ccc(CCC(=O)N2CCN(C(=O)c3ccccc3)CC2)cc1,-15,13,-8,-1,0,14
O=C(Nc1ccc(OC(F)F)cc1)Nc1cccc(C(F)(F)F)c1,24*,-19,1,27*,10,-1
N#Cc1c(N2CCN(c3ccc(F)cc3)CC2)nc(N)c2c(N)nc3c(c12)CC(=O)N3C1CC1,31*,-8,0,4,6,7
O=C(c1cnc2ccc3ccccc3c2c1)c1cc(F)ccc1O,0,3,6,-21,4,40*
COc1ccc(Nc2ncc(C(=O)N3CCN(Cc4ccccc4)CC3)c3ccccc23)cc1,32*,-11,1,14,5,-5
CCOC(=O)C1CCCN(C/C=C/c2ccccc2[N+](=O)[O-])C1 (stereo not given),28*,-16,-7,-7,2,20
CC(=O)NNC(=O)c1sc(=S)n(C)c1C,-3,10,8,9,19*,10
CC(C)C(O)(CC#CCN1CCCC1)c1ccccc1 (stereo not given),99*,-26,-8,-8,2,17
O=C(NCc1ccccc1)c1noc2c1CCCCC2,-8,19,-10,-29,0,12
COc1cccc(NC(=O)CCC2CCN(C(=O)c3scnc3C)CC2)c1,-2,7,-1,7,0,-22
C=CCc1cccc2cc(C(=O)NCc3cccnc3)c(=O)oc12,36*,-33,-15,-9,0,-2
Cc1cc(C)c2nc(N3CCC(C(=O)NCCCN4CCCCC4)CC3)sc2c1,76*,-20,-5,13,0,11
C[N+]1(CC(=O)OC2CCCCCCCCCCC2)CCCC1,69*,-38,-15,1,2,13
O=C(c1cc2ccccc2o1)N1CCC(N2CCC(C(=O)N3CCCC3)CC2)CC1,9,-10,-14,24*,-1,-16
Cc1cc(F)ccc1C(O)c1ncc(-c2cccc3ccccc23)[nH]1 (stereo not given),-20,9,-6,-18,1,18
Cc1ccc(OC(=O)c2ccc(Br)o2)cc1,4,-1,30*,-10,27*,12
O=C(Nc1csc([N+](=O)[O-])c1)Nc1ccccc1Cl,41*,-16,2,27*,16*,-10
COc1ccc(Cl)cc1NC(=O)C/C(C)=N/NC(=O)C(=O)NCc1ccccc1,-21,17,-10,-17,-1,8
C[C@@H]1CN(Cc2nc(-c3cnccn3)no2)C[C@H](C)O1,10,-1,-3,-1,24*,11
CCOC(=O)C1CCN(c2c(NCc3ccc(C(=O)N(C)Cc4ccccc4)cc3)c(=O)c2=O)CC1,2,-2,-10,-5,0,13
C=CCn1c(SCCOC)nc2c1c(=O)[nH]c(=O)n2C,-10,6,-4,-9,1,22
SMILES,M1 antag,CHRM1 PAM,CHRM1 agonist,CHO-K1 Ca antag,M1 ag parental,M1 PAM parental
Cc1ccc(S(=O)(=O)N2CCN(C(=O)COC(=O)c3ccc(C(C)(C)C)cc3)CC2)c(C)c1,-3,8,-2,9,0,-20
COc1ccc(-c2nnc(-c3ccc(N(C)C)cc3)o2)cc1,-8,9,-1,-38,1,16
CCN(CC)C(=O)CCNS(=O)(=O)c1ccc(C)cc1,-5,14,0,28*,0,-3
O=C(CNC(=O)c1ccc(S(=O)(=O)N2CCCC2)cc1)N/N=C/c1c(Cl)cccc1Cl,16,-13,-6,21,20*,-15
CC(NC(=O)c1cc2c(s1)CS(=O)(=O)C2)c1ccccc1 (stereo not given),-2,5,-4,-4,0,-2
COc1ccc(Nc2cc(NCCCO)c([N+](=O)[O-])c3nonc23)cc1,-4,2,-4,-8,-2,7
CCOC(=O)N1CCN(C(=O)c2ccc(S(=O)(=O)Nc3ccc(C)cc3)cc2)CC1,32*,-14,-2,-3,6,-2
Cc1ccc(-c2c[n+](CC(=O)N3c4ccccc4Sc4ccccc43)c3n2CCC3)cc1,100*,-25,-7,23,-1,-10
CCN(c1cccc(C)c1)S(=O)(=O)c1ccc2c3c(cccc13)C(=O)N2,6,0,-3,28*,1,-8
c1coc(CN(Cc2ccco2)c2ncnc3c2oc2ccccc23)c1,37*,-16,0,10,6,17
Cc1nn(Cc2ccccc2)c(Cl)c1/C=C/C(=O)OC(C)C(=O)N1CCCC1 (stereo not given),37*,-20,-6,-5,1,-6
Cc1ccc(C(=O)N2CCN(c3ccc(NC(=O)COc4ccccc4C)cc3)CC2)cc1,12,-3,-2,5,7,-14
CCN(CC)c1ccc(C2CC(=O)NC3=C2C(=O)CC(C)(C)C3)cc1 (stereo not given),26*,-23,-10,-2,-1,4
CN(C(=O)c1ccc(NC(=O)C2CCCN(C(=O)OC(C)(C)C)C2)cc1)C1CCC1 (stereo not given),6,-3,-5,-5,1,-6
O=C(NC1CCCc2c1cnn2-c1ccccc1F)c1ccncc1 (stereo not given),8,-9,4,5,8,-6
Nc1cc(=O)[nH]n1C1CCN(c2ccccc2)CC1,-5,3,0,26*,-1,-5
CS(=O)(=O)N1CCCC(c2nc(-c3ccc(S(=O)(=O)NCc4ccccc4)cc3)no2)C1 (stereo not given),36*,-18,3,34*,15,-14
c1ccc(CC2CCN(Cc3ccccn3)CC2)cc1,8,-6,-7,-14,-1,5
CCOC(=O)N1CCC(N2CCCC(C(=O)c3cccc(OC)c3)C2)CC1 (stereo not given),54*,-21,-7,-5,1,0

# Assay outcomes (PubChem)
